Experimental data: PubChem BioAssay AID588651 (The Scripps Research Institute Molecular Screening Center, 2011)
Activity calls are given as the source filed them. Rule as the data show it: active = inhibition above about 65%; inactive = the rest.

tested on: Antitargets; assay: Fam108b inhibition by ABPP, late-stage follow-up, biochemical, gel-based ABPP, recombinant soluble Fam108b, HTS hits, complex proteome (AID 588651); conditions: FP-rhodamine labeling in proteome;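 also: Fam108b spiked into mouse brain membrane proteome; tested at 20 µM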

outcome, inactive:
CCN(CC)c1ccc(C2Nc3cccc4cccc(c34)N2)c(O)c1
COc1ccc(-c2csc3nc(-c4ccccc4F)oc(=O)c23)cc1
COc1cc2cc(C(=O)NN=Cc3ccccc3Cl)[nH]c2cc1OC
CC(C)(C)c1nc2scc(-c3cccs3)c2c(=O)o1
O=C1C(Cl)=C(Nc2ccc3cn[nH]c3c2)C(=O)c2ccccc21
Cc1[nH]c2c(C)cccc2c1CCNC(=O)c1ccc2c(c1[N+](=O)[O-])C(=O)c1ccccc1C2=O
Cn1c2ccccc2c2cc(C=NNC(=O)c3cc(O)ccc3O)ccc21
COc1cc2c(cc1NC(=S)Nc1cccc(C(F)(F)F)c1)oc1ccccc12
O=S(=O)(c1cc(O)ccc1O)c1cccc2c(S(=O)(=O)c3cc(O)ccc3O)cccc12
CCN(c1ccccc1)S(=O)(=O)c1ccc(NC(=O)c2nc(S(C)(=O)=O)ncc2Cl)cc1
Nc1ccc2nc(-c3cccc(-c4nc5ccc(N)cc5[nH]4)c3)[nH]c2c1
Oc1c(Cl)cc(Cl)c(Cl)c1Cc1c(O)c(Cl)cc(Cl)c1Cl
Cc1ccnc(N=Cc2nc(-c3ccccc3Br)oc2O)c1
O=C1C(SCCO)=C(SCCO)C(=O)c2ccccc21
O=C1c2ccccc2-c2onc3ccc(NCCCn4ccnc4)c1c23
Cc1cc(NN=Cc2c(O)ccc3ccccc23)nc(-c2ccccc2O)n1
O=C(O)c1ccc(S(=O)(=O)/N=C2\C=C(Nc3ccccc3F)C(=O)c3ccccc32)cc1
